The panel holds about 83,000 compounds, 20% with a hit somewhere; the sample as a whole holds those more often.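 Negative percent growth values reflect cell death: -40 means 40% of the cells present at the start died, and -100 means all died.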 Unmarked numbers belong to inactive results. Activity calls are given as the source filed them. The calls were made as follows: active = growth percent below 10; inactive = the rest.

This note sets out measurements from PubChem BioAssay (NCI).

The subject of the experiment is MDA-MB-468 breast. Kind of experiment: NCI-60 one-dose screen, 48 h (100 = growth as untreated, 0 = no growth, -100 = all killed). Particulars: 10 µM unless noted.
For the compound `C=C1C(=O)O[C@H]2[C@H]1CC/C(COC(=O)C(=O)c1c[nH]c3ccc(OC)cc13)=C\CC[C@@]1(C)O[C@@H]21`, the growth is -67.5% (active).

`O=C1/C(=C/c2ccc(Cl)cc2)CCC/C1=C\c1ccc(Cl)cc1`: the growth was 67.9%.

Consider `Cc1cc2c(-c3nc4ccccc4[nH]3)c(O)c(O)cc2c(O)c1-c1c(C)cc2c(-c3nc4ccccc4[nH]3)c(O)c(O)cc2c1O`, for which the growth was -18.3% (active).

With `Clc1cc(Cl)cc(-c2ccc(-c3ccc(/C=N/NC4=NCCN4)cc3)s2)c1`, the growth was -3.62% (active).

As for `O=C(O)c1ccc(=O)[nH]n1`, the growth is 123%.

Regarding `COc1ccc(C/C(C)=C(\c2ccc(OCCN3CCCCCC3)cc2)c2ccc(OC(=O)C3CCCCC3)cc2)cc1`, the growth was 45%.

In the case of `CNCCCNc1nc2ccccc2c2c(=O)c3cc(F)ccc3sc12`, the growth is -57.3% (active).

Regarding `Clc1ccc(-c2cc(-c3ccccc3)nc(N3CCN(CCCNc4ccnc5cc(Cl)ccc45)CC3)n2)cc1`, the growth is -34% (active).

With `NC(N)=Nc1ccc(Oc2cccc(NC(N)=Nc3ccc(Cl)c(C(F)(F)F)c3)c2)cc1`, the growth was 10.1%.

For `CCOC(=O)c1ccc(NCCC(=O)O)cc1`, the growth is 95.5%.

As to `C=C(C)C(=O)O[C@H]1C[C@@]2(C)OC(=CC2=O)/C(C)=C\[C@H]2OC(=O)C(=C)[C@H]12`, the growth is -52.5% (active).

With `Cn1cc(C2=C(c3coc4cc(Br)ccc34)C(=O)NC2=O)c2ccccc21`, the growth was 5.23% (active).

Turning to `CC(C(=O)O)(C1CCCCC1)C1(O)CCCCC1` (stereo unspecified), the growth is 106%.

For `CSc1nc(N)c(NS(=O)(=O)c2ccc(C(C)=O)cc2)c(=O)[nH]1`, the growth is 97%.

With `NCCNc1nc2ccccc2c2c(=O)c3cccc(F)c3sc12`, the growth was 70.6%.

On to `NC(=S)N=Nc1c(O)c2ccccc2c2ccccc12`, for which the growth was 88.3%.

As for `Cc1cccc2c(=O)c3c(sc12)c(NCCCNCCO)nc1ccccc13`, the growth is 16.3%.

As for `Cc1ccc(S(=O)(=O)OC[C@@]2(C)CC[C@]3(C)CC[C@]4(C)C(=CC[C@@H]5[C@@]6(C)CCCNC(C)(C)[C@@H]6CC[C@]54C)[C@@H]3C2)cc1`, the growth was -85.5% (active).

For `CCOC(=O)c1ccc(Nc2ccnc(SCC(=O)c3ccc(C#N)cc3)n2)cc1`, the growth was 48.1%.

Regarding `CC(Nc1c(C#N)cnc2ccc(-c3cncc(O)c3)cc12)c1ccccc1` (stereo unspecified), the growth is -37% (active).

For `Cl.Fc1c[c-]c(-c2ccccn2)c(F)c1.[Pt].c1ccc(P(c2ccccc2)C([PH+](c2ccccc2)c2ccccc2)[PH+](c2ccccc2)c2ccccc2)cc1`, the growth was -4.27% (active).

As for `CC(=O)/C(=C\c1c(-c2ccccc2)[nH]c2ccccc12)S(=O)(=O)c1ccccc1`, the growth was 6.12% (active).

Consider `CCCS(=O)(=O)Nc1ccc(F)c(C(=O)c2c[nH]c3ncc(-c4ccc(OCCCC5CCCCN5)nc4)cc23)c1F` (stereo unspecified), for which the growth was 69.6%.

Consider `CNC(=O)c1ccccc1CC1(O)c2ccccc2Oc2ccccc21`, for which the growth is 42.9%.

As to `CC(NC(=O)c1ccccc1)C(=O)Nc1ccccc1` (stereo unspecified), the growth is 109%.

As for `C=C(C)[C@@H]1CC[C@]2(C(=O)N3CCCNCC3)CC[C@]3(C)[C@H](CC[C@@H]4[C@@]5(C)CCC(=O)C(C)(C)[C@@H]5CC[C@]43C)[C@@H]12`, the growth was 90.8%.

On to `COc1cc(-c2nnc(-c3c(-c4ccc(F)cc4)nc4ccccn34)o2)cc(OC)c1OC`, for which the growth was 99.4%.

As to `COc1ccc(C(=O)c2cc(OC)c(OC)c(OC)c2)cc1OC(=O)CCl`, the growth was 63.4%.

`Cc1ccc(C(=O)Nc2nc3c(s2)CN(Cc2ccccc2)CC3)cn1`: the growth was 67.1%.

Turning to `C[N+]1(C)C2CC[C@@H]1CC(OC(=O)C(O)c1ccccc1)C2` (stereo partly specified), the growth was 103%.

Take `O=C1c2ccccc2OC=C(c2ccccc2)N1CCCCNc1ccc(F)cc1`: the growth was 76.3%.

For `CCN(C(=O)CCl)C(C)(C)C(SSSC(c1ccc(Cl)cc1)C(C)(C)N(CC)C(=O)CCl)c1ccc(Cl)cc1` (stereo unspecified), the growth was 5.76% (active).

`COc1cc2c(cc1OC)-c1c(oc3c4c(ccc3c1=O)OC(C)(C)C=C4)CO2`: the growth was 19.2%.

As to `O=C(N/N=C(\CS(=O)(=O)c1ccccc1)c1cc2ccccc2oc1=O)c1ccccc1`, the growth was 117%.

Regarding `COc1cc(/C=N/n2cnc3oc(-c4ccccc4)cc3c2=N)cc(CN2CCN(C)CC2)c1O`, the growth was 91.9%.

As to `CCCCCC(=O)OCC(=O)O[C@@H]1C[C@]2(C(C)C)O[C@@]1(C)[C@@H]1CC[C@@H](C)[C@H]1[C@@H]2OC(=O)/C=C/c1ccccc1`, the growth was 70%.
